Data taken from the supplement of paper PMC10849652.
About 7,900 targets were measured; listed, in parts, are those with a hit and a random draw of the rest. About 0.6% of all pairs of compound and target were hits.

What was measured:
Assay in all cases: log2 fold change, soluble protein after heating vs DMSO (PISA); higher = thermal stabilisation; K562 cells, 10 uM, 30 min; active = over 0.2 and 3.5 SD of the protein, either way, in both replicates (recomputed)
saracatinib = compound: CN1CCN(CCOc2cc(OC3CCOCC3)c3c(Nc4c(Cl)ccc5c4OCO5)ncnc3c2)CC1 [saracatinib]
In short: (§1)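 K562 cells at 2×10^6 cells/mL were treated for 30 min with 10 μM compound, and aliquots were heated for 3 min over 48°C-58°C before pooling. Extraction used PBS with 0.5% NP-40 at 4°C, and soluble protein was the supernatant after 21,000xg for 90 min, measured by TMTpro 16plex LC-MS/MS with channel sums equalised. Thermal stability values, relative to control samples and from duplicates, are log2 fold changes.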

sotrastaurin = compound: CN1CCN(c2nc(C3=C(c4c[nH]c5ccccc45)C(=O)NC3=O)c3ccccc3n2)CC1 [sotrastaurin]
In short: as §1

alvocidib = compound: CN1CC[C@H](c2c(O)cc(O)c3c(=O)cc(-c4ccccc4Cl)oc23)[C@H](O)C1 [alvocidib]
In short: as §1

Tubastatin A = compound: CN1CCc2c(c3ccccc3n2Cc2ccc(C(=O)NO)cc2)C1 [Tubastatin A]
In short: as §1

[1] = compound: CNC(=O)C1=CC=CC=C1NC2=NC(=NC=C2Cl)NC3=C(C=C(C=C3)N4CCOCC4)OC
In short: as §1

defactinib = compound: CNC(=O)c1ccc(Nc2ncc(C(F)(F)F)c(NCc3nccnc3N(C)S(C)(=O)=O)n2)cc1 [defactinib]
In short: as §1

rucaparib = compound: CNCc1ccc(-c2[nH]c3cc(F)cc4c3c2CCNC4=O)cc1 [rucaparib]
In short: as §1

[2] = compound: CNc1nc(-c2ccc3c(N)n[nH]c3c2)cc(N2C[C@@H](C(=O)NC3CCCCC3)CC[C@H]2C)n1
In short: as §1

encorafenib = compound: COC(=O)N[C@@H](C)CNc1nccc(-c2cn(C(C)C)nc2-c2cc(Cl)cc(NS(C)(=O)=O)c2F)n1 [encorafenib]
In short: as §1

[3] = compound: COC(=O)[C@H](CCSC)NC(=O)C1=C(C=C(C=C1)NC[C@H](CS)N)C2=CC=CC=C2
In short: as §1

Measured: log2 fold change

UBA6
inactive: saracatinib -0.006 | sotrastaurin -0.125 | alvocidib -0.08 | Tubastatin A -0.047 | [1] 0.041 | defactinib -0.089 | rucaparib 0.024 | [2] 0.011 | encorafenib 0.049 | [3] -0.032

WASH2P (UniProt Q6VEQ5)
inactive: saracatinib 0.009 | sotrastaurin -0.08 | alvocidib -0.018 | Tubastatin A -0.059 | [1] 0.02 | defactinib -0.004 | rucaparib -0.011 | [2] -0.037 | encorafenib 0.004 | [3] 0.007

TXNRD1 (UniProt Q16881)
inactive: saracatinib -0.012 | sotrastaurin 0.058 | alvocidib -0.05 | Tubastatin A -0.001 | [1] 0.022 | defactinib -0.015 | rucaparib -0.113 | [2] 0.032 | encorafenib -0.033 | [3] -0.001

VPS52 (UniProt Q8N1B4)
inactive: saracatinib -0.012 | sotrastaurin -0.107 | alvocidib -0.061 | Tubastatin A 0.074 | [1] -0.047 | defactinib -0.031 | rucaparib 0.121 | [2] -0.01 | encorafenib 0.02 | [3] -0.072

UTP3 (UniProt Q9NQZ2)
inactive: saracatinib 0.232 | sotrastaurin -0.1 | alvocidib 0.173 | Tubastatin A 0.067 | [1] 0.094 | defactinib 0.104 | rucaparib 0.238 | [2] -0.106 | encorafenib 0.23 | [3] 0.051

VTI1A (UniProt Q96AJ9)
Sequence of UniProt Q96AJ9 (Q96AJ9 whole entry, looked up): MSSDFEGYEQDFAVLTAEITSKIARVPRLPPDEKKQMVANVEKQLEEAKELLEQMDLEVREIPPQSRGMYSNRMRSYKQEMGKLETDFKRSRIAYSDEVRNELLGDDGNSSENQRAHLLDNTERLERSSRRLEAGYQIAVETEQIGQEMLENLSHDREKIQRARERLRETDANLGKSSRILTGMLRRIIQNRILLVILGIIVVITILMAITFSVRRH
inactive: saracatinib 0.101 | sotrastaurin 0.027 | alvocidib -0.002 | Tubastatin A -0.028 | [1] 0.095 | defactinib -0.03 | rucaparib -0.058 | [2] -0.042 | encorafenib -0.001 | [3] 0.07

TNFRSF10A (UniProt O00220)
inactive: saracatinib -0.038 | sotrastaurin -0.012 | alvocidib 0.02 | Tubastatin A 0.04 | [1] -0.052 | defactinib 0.039 | rucaparib 0.017 | [2] 0.02 | encorafenib 0.031 | [3] 0.056

TPM2 (UniProt P07951)
inactive: saracatinib 0.177 | sotrastaurin -0.033 | alvocidib -0.078 | Tubastatin A -0.012 | [1] 0.004 | defactinib 0.042 | rucaparib -0.027 | [2] -0.026 | encorafenib -0.006 | [3] 0.102

WDR18 (UniProt Q9BV38)
inactive: saracatinib 0.057 | sotrastaurin -0.001 | alvocidib -0.027 | Tubastatin A 0.008 | [1] -0.032 | defactinib -0.051 | rucaparib -0.009 | [2] -0.038 | encorafenib 0.001 | [3] 0.003

TSFM (UniProt P43897)
Sequence of UniProt P43897 (P43897 whole entry, looked up): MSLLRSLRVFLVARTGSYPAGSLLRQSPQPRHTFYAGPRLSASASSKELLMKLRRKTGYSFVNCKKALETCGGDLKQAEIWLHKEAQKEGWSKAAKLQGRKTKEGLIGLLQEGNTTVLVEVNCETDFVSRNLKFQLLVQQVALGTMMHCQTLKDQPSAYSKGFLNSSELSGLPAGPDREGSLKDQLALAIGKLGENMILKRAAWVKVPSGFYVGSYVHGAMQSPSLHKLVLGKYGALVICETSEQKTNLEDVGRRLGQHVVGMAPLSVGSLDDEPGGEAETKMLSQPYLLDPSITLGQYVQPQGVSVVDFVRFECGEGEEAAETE
inactive: saracatinib 0.057 | sotrastaurin -0.157 | alvocidib -0.132 | Tubastatin A 0.063 | [1] 0.021 | defactinib -0.166 | rucaparib -0.001 | [2] -0.073 | encorafenib 0.167 | [3] -0.082

TRAPPC8 (UniProt Q9Y2L5)
inactive: saracatinib -0.017 | sotrastaurin -0.044 | alvocidib -0.055 | Tubastatin A -0.004 | [1] 0.014 | defactinib -0.104 | rucaparib 0.074 | [2] 0.008 | encorafenib 0.032 | [3] -0.032

WASHC2C, A0A096LPC5
Sequence of WASHC2C, A0A096LPC5 (A0A096LPC5 whole entry, looked up): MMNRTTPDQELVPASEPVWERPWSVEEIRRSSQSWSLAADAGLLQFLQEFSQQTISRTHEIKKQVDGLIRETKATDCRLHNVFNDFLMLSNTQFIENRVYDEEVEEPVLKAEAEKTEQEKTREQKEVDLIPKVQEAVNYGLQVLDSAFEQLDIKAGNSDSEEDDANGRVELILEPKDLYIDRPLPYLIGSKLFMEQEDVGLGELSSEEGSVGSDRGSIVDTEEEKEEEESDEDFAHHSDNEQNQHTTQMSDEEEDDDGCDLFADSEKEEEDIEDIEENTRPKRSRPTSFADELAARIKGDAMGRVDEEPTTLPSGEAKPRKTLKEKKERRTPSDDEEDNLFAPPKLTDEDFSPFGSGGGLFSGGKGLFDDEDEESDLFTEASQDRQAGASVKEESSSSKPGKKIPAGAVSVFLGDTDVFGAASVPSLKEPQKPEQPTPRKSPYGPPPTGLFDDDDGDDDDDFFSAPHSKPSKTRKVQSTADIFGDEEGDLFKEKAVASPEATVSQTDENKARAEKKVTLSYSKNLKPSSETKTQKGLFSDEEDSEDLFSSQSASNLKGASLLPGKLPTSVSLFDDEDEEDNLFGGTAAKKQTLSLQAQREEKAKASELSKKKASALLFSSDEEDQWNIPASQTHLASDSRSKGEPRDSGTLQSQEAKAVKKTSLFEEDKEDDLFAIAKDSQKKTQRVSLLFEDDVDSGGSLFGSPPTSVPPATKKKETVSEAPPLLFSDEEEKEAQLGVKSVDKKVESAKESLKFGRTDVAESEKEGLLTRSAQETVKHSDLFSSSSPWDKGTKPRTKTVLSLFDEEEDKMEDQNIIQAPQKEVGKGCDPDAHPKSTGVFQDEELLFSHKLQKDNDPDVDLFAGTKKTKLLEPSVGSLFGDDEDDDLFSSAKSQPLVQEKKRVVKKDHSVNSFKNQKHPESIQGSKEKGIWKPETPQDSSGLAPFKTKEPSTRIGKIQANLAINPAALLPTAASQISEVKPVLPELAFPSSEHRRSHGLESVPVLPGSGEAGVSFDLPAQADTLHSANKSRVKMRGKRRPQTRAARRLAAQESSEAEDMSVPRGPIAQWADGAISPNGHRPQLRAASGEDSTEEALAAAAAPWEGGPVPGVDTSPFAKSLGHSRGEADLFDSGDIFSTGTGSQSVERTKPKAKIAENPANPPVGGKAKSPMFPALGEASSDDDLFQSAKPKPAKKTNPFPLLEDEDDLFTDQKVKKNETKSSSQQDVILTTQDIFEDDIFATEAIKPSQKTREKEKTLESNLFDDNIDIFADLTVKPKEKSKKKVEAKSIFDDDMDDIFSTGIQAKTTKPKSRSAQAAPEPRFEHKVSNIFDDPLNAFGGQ
inactive: saracatinib -0.116 | sotrastaurin -0.09 | alvocidib 0.071 | Tubastatin A -0.02 | [1] -0.019 | defactinib -0.121 | rucaparib 0.114 | [2] -0.02 | encorafenib 0.035 | [3] 0.052

UBE4B isoform 4 (UniProt O95155)
Sequence of UniProt O95155 (O95155 whole entry, looked up): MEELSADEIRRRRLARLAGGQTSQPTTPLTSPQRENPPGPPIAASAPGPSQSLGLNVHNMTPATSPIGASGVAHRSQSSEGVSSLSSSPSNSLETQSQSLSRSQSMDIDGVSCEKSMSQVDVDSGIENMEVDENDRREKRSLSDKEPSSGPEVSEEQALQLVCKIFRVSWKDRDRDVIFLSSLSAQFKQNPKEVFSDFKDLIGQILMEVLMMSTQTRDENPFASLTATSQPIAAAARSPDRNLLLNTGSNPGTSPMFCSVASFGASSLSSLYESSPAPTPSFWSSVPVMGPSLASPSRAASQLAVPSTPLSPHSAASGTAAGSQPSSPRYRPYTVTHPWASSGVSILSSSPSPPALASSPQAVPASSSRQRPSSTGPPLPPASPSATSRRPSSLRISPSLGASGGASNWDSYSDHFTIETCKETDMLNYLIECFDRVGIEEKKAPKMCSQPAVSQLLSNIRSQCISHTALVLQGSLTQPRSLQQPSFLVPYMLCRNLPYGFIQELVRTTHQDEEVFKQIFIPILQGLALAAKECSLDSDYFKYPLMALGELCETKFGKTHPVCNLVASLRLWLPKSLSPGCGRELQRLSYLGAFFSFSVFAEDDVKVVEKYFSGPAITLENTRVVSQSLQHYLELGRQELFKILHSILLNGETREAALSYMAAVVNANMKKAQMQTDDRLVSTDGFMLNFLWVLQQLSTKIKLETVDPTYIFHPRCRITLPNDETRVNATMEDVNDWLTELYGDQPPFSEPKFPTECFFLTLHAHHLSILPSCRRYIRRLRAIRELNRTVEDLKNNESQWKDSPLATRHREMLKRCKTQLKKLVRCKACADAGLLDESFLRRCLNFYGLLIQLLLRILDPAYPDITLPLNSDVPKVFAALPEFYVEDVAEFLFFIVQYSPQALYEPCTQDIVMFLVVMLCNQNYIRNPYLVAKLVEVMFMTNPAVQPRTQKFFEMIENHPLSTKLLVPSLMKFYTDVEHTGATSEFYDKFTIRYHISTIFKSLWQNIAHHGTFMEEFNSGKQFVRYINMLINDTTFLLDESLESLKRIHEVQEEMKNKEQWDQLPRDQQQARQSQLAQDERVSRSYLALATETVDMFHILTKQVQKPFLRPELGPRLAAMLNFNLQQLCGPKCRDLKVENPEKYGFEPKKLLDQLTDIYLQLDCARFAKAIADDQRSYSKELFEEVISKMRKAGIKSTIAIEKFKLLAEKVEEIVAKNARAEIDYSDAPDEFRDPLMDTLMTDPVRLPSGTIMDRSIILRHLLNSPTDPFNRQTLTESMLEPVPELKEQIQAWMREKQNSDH
inactive: saracatinib 0.018 | sotrastaurin -0.038 | alvocidib -0.104 | Tubastatin A 0.016 | [1] 0.02 | defactinib -0.071 | rucaparib -0.077 | [2] -0.058 | encorafenib 0.01 | [3] -0.001

WRB (UniProt O00258)
inactive: saracatinib -0.007 | sotrastaurin 0.075 | alvocidib 0.034 | Tubastatin A -0.051 | [1] -0.048 | defactinib 0.073 | rucaparib -0.003 | [2] -0.014 | encorafenib -0.057 | [3] 0.023

VAMP7 (UniProt P51809)
inactive: saracatinib 0.029 | sotrastaurin 0.012 | alvocidib -0.019 | Tubastatin A -0.001 | [1] 0.03 | defactinib -0.028 | rucaparib -0.027 | [2] -0.022 | encorafenib 0.029 | [3] -0.011

USO1 isoform 2 (UniProt O60763)
inactive: saracatinib 0.076 | sotrastaurin -0.028 | alvocidib -0.012 | Tubastatin A -0.026 | [1] 0.029 | defactinib -0.034 | rucaparib -0.019 | [2] 0.03 | encorafenib 0.022 | [3] -0.003

WDR46 (UniProt O15213)
inactive: saracatinib -0.095 | sotrastaurin 0.003 | alvocidib 0.387 | Tubastatin A 0.101 | [1] 0.101 | defactinib 0.39 | rucaparib 0.289 | [2] 0.084 | encorafenib 0.128 | [3] -0.015

WDHD1 (UniProt O75717)
inactive: saracatinib -0.027 | sotrastaurin -0.067 | alvocidib -0.135 | Tubastatin A 0.079 | [1] 0.075 | defactinib -0.201 | rucaparib -0.06 | [2] 0 | encorafenib 0.119 | [3] -0.022

VPS39 (UniProt Q96JC1)
inactive: saracatinib 0 | sotrastaurin -0.097 | alvocidib -0.035 | Tubastatin A 0.033 | [1] -0.015 | defactinib -0.068 | rucaparib 0.039 | [2] 0.005 | encorafenib -0.006 | [3] -0.03

TMEM177 (UniProt Q53S58)
inactive: saracatinib 0.078 | sotrastaurin 0.014 | alvocidib 0.031 | Tubastatin A 0.08 | [1] 0.005 | defactinib -0.046 | rucaparib 0.009 | [2] -0.003 | encorafenib -0.02 | [3] 0.024

VPS41 (UniProt P49754)
Sequence of UniProt P49754 (P49754 whole entry, looked up): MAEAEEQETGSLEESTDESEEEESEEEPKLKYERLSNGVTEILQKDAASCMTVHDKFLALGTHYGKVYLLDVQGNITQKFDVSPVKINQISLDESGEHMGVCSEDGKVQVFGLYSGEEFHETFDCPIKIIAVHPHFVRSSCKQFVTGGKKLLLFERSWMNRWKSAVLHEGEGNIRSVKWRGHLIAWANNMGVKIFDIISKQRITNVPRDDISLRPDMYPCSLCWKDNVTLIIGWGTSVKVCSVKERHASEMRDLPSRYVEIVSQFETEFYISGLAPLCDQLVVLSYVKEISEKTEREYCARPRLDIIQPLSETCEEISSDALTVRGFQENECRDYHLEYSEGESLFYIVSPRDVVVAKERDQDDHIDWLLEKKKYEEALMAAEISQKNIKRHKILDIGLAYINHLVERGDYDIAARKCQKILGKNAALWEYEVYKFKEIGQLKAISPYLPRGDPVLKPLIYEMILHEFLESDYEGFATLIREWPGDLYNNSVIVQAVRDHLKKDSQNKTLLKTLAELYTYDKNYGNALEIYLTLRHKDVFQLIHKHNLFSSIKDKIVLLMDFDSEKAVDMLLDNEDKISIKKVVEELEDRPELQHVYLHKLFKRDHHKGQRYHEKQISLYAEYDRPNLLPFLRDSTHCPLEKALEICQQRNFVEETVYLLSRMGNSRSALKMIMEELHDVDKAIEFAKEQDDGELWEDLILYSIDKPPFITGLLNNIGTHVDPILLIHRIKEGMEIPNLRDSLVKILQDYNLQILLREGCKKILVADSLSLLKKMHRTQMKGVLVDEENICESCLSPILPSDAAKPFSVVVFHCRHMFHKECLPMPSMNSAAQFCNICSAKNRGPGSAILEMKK
inactive: saracatinib -0.02 | sotrastaurin -0.077 | alvocidib -0.046 | Tubastatin A 0.034 | [1] -0.055 | defactinib -0.041 | rucaparib 0.023 | [2] -0.001 | encorafenib -0.011 | [3] 0.103

VPS16 (UniProt Q9H269)
inactive: saracatinib 0.026 | sotrastaurin -0.171 | alvocidib -0.028 | Tubastatin A -0.001 | [1] -0.071 | defactinib -0.042 | rucaparib -0.049 | [2] -0.054 | encorafenib 0.196 | [3] -0.022

VKORC1 (UniProt Q9BQB6)
inactive: saracatinib 0.002 | sotrastaurin -0.086 | alvocidib 0.073 | Tubastatin A -0.052 | [1] 0.105 | defactinib -0.038 | rucaparib -0.059 | [2] 0.026 | encorafenib 0.057 | [3] -0.023

UBE2D1 (UniProt P51668)
inactive: saracatinib 0.03 | sotrastaurin 0.056 | alvocidib -0.055 | Tubastatin A -0.058 | [1] -0.035 | defactinib -0.016 | rucaparib 0.006 | [2] -0.105 | encorafenib 0.01 | [3] -0.047

UHRF1BP1 (UniProt Q6BDS2)
inactive: saracatinib 0.011 | sotrastaurin 0.049 | alvocidib -0.043 | Tubastatin A 0.016 | [1] -0.013 | defactinib -0.064 | rucaparib -0.007 | [2] 0.048 | encorafenib -0.012 | [3] 0.017

TRAM1 (UniProt Q15629)
Sequence of UniProt Q15629 (Q15629 whole entry, looked up): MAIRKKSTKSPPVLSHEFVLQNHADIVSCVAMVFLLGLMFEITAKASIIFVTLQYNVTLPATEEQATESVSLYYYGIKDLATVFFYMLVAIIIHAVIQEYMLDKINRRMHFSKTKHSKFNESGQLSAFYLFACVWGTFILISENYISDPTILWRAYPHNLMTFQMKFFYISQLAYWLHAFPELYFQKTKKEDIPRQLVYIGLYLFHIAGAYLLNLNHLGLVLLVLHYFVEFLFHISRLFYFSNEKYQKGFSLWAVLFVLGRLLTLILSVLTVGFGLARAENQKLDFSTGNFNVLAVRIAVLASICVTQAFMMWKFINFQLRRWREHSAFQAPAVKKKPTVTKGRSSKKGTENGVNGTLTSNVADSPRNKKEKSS
inactive: saracatinib -0.007 | sotrastaurin -0.025 | alvocidib -0.02 | Tubastatin A -0.052 | [1] -0.208 | defactinib -0.029 | rucaparib -0.132 | [2] 0 | encorafenib 0.179 | [3] -0.052

VPS28 (UniProt Q9UK41)
inactive: saracatinib -0.101 | sotrastaurin -0.078 | alvocidib -0.135 | Tubastatin A 0.072 | [1] 0.043 | defactinib -0.172 | rucaparib -0.044 | [2] -0.046 | encorafenib 0.082 | [3] -0.033

VPS33B (UniProt Q9H267)
Sequence of UniProt Q9H267 (Q9H267 whole entry, looked up): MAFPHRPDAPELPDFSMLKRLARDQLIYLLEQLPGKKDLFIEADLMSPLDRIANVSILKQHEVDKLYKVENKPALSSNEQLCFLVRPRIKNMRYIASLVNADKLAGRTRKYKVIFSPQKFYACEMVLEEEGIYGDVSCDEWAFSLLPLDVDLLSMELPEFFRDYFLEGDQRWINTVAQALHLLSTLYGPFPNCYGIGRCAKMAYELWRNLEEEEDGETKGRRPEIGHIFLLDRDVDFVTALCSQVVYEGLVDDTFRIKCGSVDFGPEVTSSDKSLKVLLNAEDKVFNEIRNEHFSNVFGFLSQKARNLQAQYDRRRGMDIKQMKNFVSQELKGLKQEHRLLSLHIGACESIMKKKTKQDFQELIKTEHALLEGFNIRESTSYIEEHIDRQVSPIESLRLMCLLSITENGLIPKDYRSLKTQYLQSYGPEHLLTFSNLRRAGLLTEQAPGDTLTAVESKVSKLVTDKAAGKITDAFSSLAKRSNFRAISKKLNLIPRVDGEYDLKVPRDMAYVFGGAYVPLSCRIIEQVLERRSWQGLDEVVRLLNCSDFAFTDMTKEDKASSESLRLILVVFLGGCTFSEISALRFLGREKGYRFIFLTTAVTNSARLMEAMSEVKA
inactive: saracatinib -0.088 | sotrastaurin -0.117 | alvocidib -0.008 | Tubastatin A 0.039 | [1] -0.071 | defactinib -0.078 | rucaparib 0.196 | [2] 0.052 | encorafenib 0.111 | [3] -0.058

VPS51 (UniProt Q9UID3)
inactive: saracatinib -0.029 | sotrastaurin -0.097 | alvocidib -0.113 | Tubastatin A 0.029 | [1] -0.011 | defactinib -0.056 | rucaparib 0.041 | [2] -0.034 | encorafenib 0.046 | [3] 0.002

TUT4 (UniProt Q5TAX3)
inactive: saracatinib -0.089 | sotrastaurin 0.003 | alvocidib 0.112 | Tubastatin A 0.073 | [1] -0.075 | defactinib -0.095 | rucaparib -0.001 | [2] -0.008 | encorafenib -0.144 | [3] 0.082
